IL1B secr inh = inflammasome signaling inhibition, IL-1 beta readout; THP-1 LPS/ATP IL-1B secretion, AlphaLISA, 16 h; active compounds read low; activity change, % at 57.5 µM; 360,000 compounds, 4.7% hits; in the data active means activity change below about -50%; inconclusive means mostly about -30% to -49%
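THP-1 cells pretreated 1 hr with compounds (up to 57.5 uM final), then stimulated with LPS (250 ng/mL final) plus ATP (1.25 mM final); secreted IL-1B measured by AlphaLISA after 16 hr, decreased signal indicating inhibition.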
DT40 TDP1 CPT = DT40-hTDP1 cell growth loss with CPT; chicken DT40 Tdp1-/-;hTDP1 cells + 20 nM CPT, ATP luminescence, 48 h; Potency, µM (top dose mostly 46.2 µM), for the others: at the highest dose activity change, negative = growth inhibition, most hits filed as inhibitors; 420,000 compounds, 12% hits; further: potency means the concentration at half of the fitted maximal effect; nearly all actives have a fitted effect of over 55% in size
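Chicken DT40 Tdp1-/- cells stably complemented with human TDP1 were seeded at 400 cells/well in medium containing 20 nM camptothecin, exposed to pin-transferred compounds, and grown at 37 °C for at least 48 hr. Viability was read as ATP luminescence.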
HT1080NT lethal = kills 2HG-producing HT-1080-NT fibrosarcoma cells; HT-1080-NT fibrosarcoma viability, CellTiter-Glo ATP luminescence, 48 h; 360,000 compounds, 1.6% hits; Potency, µM (top dose mostly 46.1 µM), for inactives: at the highest dose activity, negative = less viability, usual class: cytotoxic;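 further: NT is the 2HG producing partner of a matched IDH1 knockdown line; potency means the concentration at half of the fitted maximal effect; 0% = DMSO-treated cells and -100% = media-only wells without cells; nearly all actives have a fitted effect of over 55% in size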
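HT-1080-NT; 750 cells/well; 5% FBS RPMI; 48 h compound, 37 degrees C; CellTiter-Glo luminescence; curve fitting and curve-class assignment.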
HT1080 IDH1KD tx = kills HT-1080 cells with IDH1 knockdown; HT-1080 IDH1 knockdown viability, ATP luminescence, 48 h; AID 686971; Potency, µM (doses to about 46.1 µM), for the others: top-dose activity, negative = toxicity, actives largely listed as cytotoxic; 360,000 compounds, 2% hits;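 further: potency means the concentration at half of the fitted maximal effect; 0% = DMSO wells and -100% = cell-free medium wells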
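Cytotoxicity counter-line: IDH1KD HT-1080, 48 h, CellTiter-Glo. Curves classed by r2, magnitude and activity.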
TDP1 cell noCPT = qHTS for Inhibitors of human tyrosyl-DNA phosphodiesterase 1 (TDP1): qHTS in cells in absence of CPT | 420,000 compounds, 15% hits | AID 686978, 2013 | DT40 Tdp1-/- hTDP1 cells, no CPT, ATP luminescence, 48 h | Potency, µM (doses to about 46.2 µM), for inactives: at the top dose activity change, negative = growth inhibition, most hits filed as inhibitors; further: potency means the concentration at half of the fitted maximal effect; nearly all actives have a fitted effect of over 55% in size
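Compound effects on proliferation are scored in DT40 Tdp1-/-;hTDP1 cells in the absence of CPT. ATP levels (CellTiter-Glo luminescence) are recorded after a ≥48 hr, 37 °C incubation.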
ELG1 DNA repair = inhibitors of ELG1-dependent DNA repair in HEK293T cells. Potency, µM (doses to about 46.1 µM), inactives show at the top dose activity change, negative = inhibition, actives largely listed as inhibitors. HEK293T ELG1-luciferase reporter, luminescence, 16 h; DNA damage induced by 5-fluorouridine. 330,000 compounds, 2.3% hits. AID 504467; further: potency means the concentration at half of the fitted maximal effect; nearly all actives have a fitted effect of over 55% in size
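HEK293T cells expressing luciferase-tagged ELG1 (2,000/well) received 5-Fluorouridine plus compound or DMSO for 16 hr at 37 °C. Luciferase was read by ONE-Glo luminescence after 30 min at room temperature.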
Starred values were filed as active, the others as inactive; i = inactive; ? = inconclusive; / = no result given; ! = not active in a repeat; [ ] = dose if it differs, or a comment. Only some compounds are listed: those with a hit (about 19% of all), similar ones and a draw of the others. Unless noted, the call rests on the fitted dose curve; in most records, active means well fitted curve in the direction sought with a large enough effect; inconclusive means small, poorly fitted or top-dose-only effect, or another doubt; inactive means no such curve, though single readings can be large; an effect the other way counts as inactive or inconclusive. Unless noted, on the % scale 0 is the no-effect control and ±100 the full control effect.

SMILES | IL1B secr inh | DT40 TDP1 CPT | HT1080NT lethal | HT1080 IDH1KD tx | TDP1 cell noCPT | ELG1 DNA repair
CC(C)N(Cc1nc(-c2ccccc2)no1)C(=O)c1ccc(Cl)cc1 | -16.9 | 18.4µM* | -12.8% | -12.9% | 18.4µM* | -12.0%
O=C(NC1CC(=O)N(c2cccc(F)c2)C1)c1ccc(S(=O)(=O)N2CCCCC2)cc1 (centres undefined) | / | -18.1% | / | / | -22.6% | /
Cc1cc([N+](=O)[O-])ccc1NC(=O)Cc1ccc(F)cc1 | -58.9* | 5.8% | 2.7% | 2.7% | -3.4% | -3.9%
CCCc1ccc(C(O)c2ncc(-c3ccccc3)[nH]2)cc1 (centres undefined) | -4.1 | -55.1% | -22.5% | -17.4% | -59.9% | /
O=C(CCl)N1CCN(S(=O)(=O)Cc2ccccc2)CC1 | -99.6* | 18.4µM* | ? | ? | 4.61µM* | 9.2µM*
COC(=O)CCC/C=C1/SCC(NC(=O)c2ccccc2)C1O (centres undefined) | -6.2 | -5.5% | 10.6% | 2.8% | -5.0% | /
COc1ccccc1C(=O)OCc1ccc2sc(C)nc2c1 | -15.6 | 7.7% | 4.1% | 26.8% | ? | 9.9%
O=C1C2CCC(C2)C1CN1CCOCC1 (centres undefined) | -13.0 | -9.0% | 0.0% | 2.3% | -12.5% | /
CC(=O)Nc1ccc(S(=O)(=O)Nc2nc3ccccc3nc2N2CCOCC2)cc1 | 9.1 | -1.1% | 0.0% | 0.5% | 0.0% | ?
O=C(CCn1c(=O)c2sccc2n(CC(=O)NCc2ccco2)c1=O)NCc1ccccc1 | -11.0 | -11.3% | 0.1µM* | -5.5% | -5.0% | 14.3%
COc1cc(OC)c(-c2nn3c(-c4n[nH]c5c4CCC5)nnc3s2)cc1OC | / | ? | / | / | 11.2µM*! | /
COc1ccc(CNCC(=O)Nc2cc(C)nn2-c2nc(C)cc(C)n2)cc1OC | -4.0 | 9.2µM* | -3.8% | -8.5% | 8.2µM* | 3.5%
COc1ccccc1Cc1c(-c2ccco2)nc2ccc(C)cn12 | ? | 8.2µM* | ? | ? | 8.2µM* | /
COc1cc2c(cc1OC)CN(C(=O)Cc1ccccc1)CC2 | 9.2 | 12.9% | 7.9% | 2.1% | -20.4% | 1.0%
COC(=O)CCC(=O)N1CCC(Oc2cccc(C(=O)NCc3ccccn3)c2)CC1 | 25.8 | -21.9% | 0.5% | -0.1% | -12.1% | /
O=C(COc1ccc(Br)cc1Br)NC1CCCC1 | -22.0 | 4.11µM* | ? | -13.6% | ? | ?
CNC(=S)N(CCCn1ccnc1)Cc1c(F)cccc1Cl | 23.3 | -0.3% | -4.8% | 4.6% | -14.7% | -0.6%
Cc1ccccc1-n1c(SCC(=O)O)nc2sc3c(c2c1=O)CCCC3 | 24.2 | -18.4% | -18.9% | 1.8% | -0.8% | -1.9%
COc1ccccc1C(=O)NCCC(=O)OCC(=O)Nc1ccc(S(N)(=O)=O)cc1 | 0.0 | -5.3% | 1.9% | 4.1% | 14.7% | ?
Cc1ccc(NC(=O)C2(c3cccs3)CCOCC2)cc1Cl | / | 25.9µM* | / | / | ? | /
Cc1cc(C)nc(N/N=C/c2ccccc2OCc2cccc(Br)c2)n1 | -62.5* | ? | ? | ? | 18.4µM* | 20.6µM*
Cc1c(NC(=O)COC(=O)CSc2ccc(C(N)=O)cc2[N+](=O)[O-])c(=O)n(-c2ccccc2)n1C | i | 12.7% | -1.3% | 10.4% | -0.6% | 0.0%
Cc1csc(CNC(=O)C2CCC(=O)N(CCCc3ccccc3)C2)n1 (centres undefined) | -13.4 | -3.9% | 2.1% | -3.4% | 12.1% | 6.1%
COc1ccc(CCNc2cc(C)nc3c(-c4ccccc4)cnn23)cc1OC | ? | ? | -20.5% | ? | 29.1µM* | ?
COc1cccc(NC(=O)C2(C)CCCN(C(C)C)C2)c1 (centres undefined) | 26.1 | -6.5% | ? | 22.7% | -25.4% | /
SMILES | IL1B secr inh | DT40 TDP1 CPT | HT1080NT lethal | HT1080 IDH1KD tx | TDP1 cell noCPT | ELG1 DNA repair
Cc1c(C(=O)N2CCCC2)c(S(=O)(=O)Nc2ccccc2Cl)c(C)n1C | 0.0 | 2.1% | -1.5% | 0.1% | 17.3% | 0.0%
CN(C)S(=O)(=O)c1ccc(Cl)c(C(=O)NNC(=O)Cn2ccc(C(F)(F)F)n2)c1 | 23.0 | 11.5% | 12.2% | -0.8% | -1.2% | 12.8%
Cc1ccc(CNC(=O)c2cc3c(C)nc4ccccc4c3o2)cc1 | 12.8 | 9.2µM* | 3.9% | -1.3% | 7.31µM* | 14.6µM*
N/C(=N/OC(=O)c1cccc([N+](=O)[O-])c1)c1cccc([N+](=O)[O-])c1 | -11.0 | -23.5% | 19.3% | 25.6% | -26.6% | ?
CC(=O)c1cc2c(cc1O)OC(C)(C)C=C2 | / | -6.3% | / | / | -9.1% | /
CN1/C(=C\C(=O)Nc2cccnc2)c2ccccc2CC1(C)C | 5.7 | 18.4µM* | 0.7% | 10.1% | 10.3µM* | -13.2%
C=CCNC(=S)NNC(=O)c1ccc(OCC)cc1 | 2.6 | ? | 1.3% | 1.2% | 20.6µM* | -0.6%
COC(=O)[C@@]12C[C@@H](CC(=O)N3CCN(C(=O)c4ccco4)CC3)C(=O)N(Cc3ccccc3)C1=CCC(C)(C)C2 | -4.8 | ? | 9.5% | -1.2% | 14.6µM* | /
Cc1c(C(=O)N(C)C)sc2c1c(=O)n(-c1ccc(Cl)c(Cl)c1)c(=O)n2CC(=O)N1CCCCC1C (centres undefined) | / | 7.2% | / | / | 6.4% | /
O=C(COc1ccccc1[N+](=O)[O-])N/N=C/c1ccc(O)c([N+](=O)[O-])c1 | 27.9 | ? | -0.1% | -10.4% | -15.0% | ?
CC(C)N(Cc1nc(-c2ccccc2)no1)C(=O)c1ccc(Br)o1 | -21.8 | -20.0% | -28.6% | -18.5% | 16.4µM* | ?
Cc1cccc(C)c1NC(=O)C1(C)CN(S(C)(=O)=O)CC(=O)N1CCCN1CCOCC1 (centres undefined) | -15.6 | 21.8% | -4.8% | -2.3% | 0.8% | /
COc1cc(NC(=O)NCc2ccncc2)cc(OC)c1OC | -1.4 | 4.8% | 15.3% | 10.9% | -1.9% | -1.5%
Cc1cc(C)c(C)c(S(=O)(=O)ON2C(=O)c3ccccc3C2=O)c1C | -119.4* | 2.59µM* | ? | 7.31µM* | 2.31µM* | ?
Cc1cccn2c(=O)c(/C=C(\C#N)C(=O)NC3CCS(=O)(=O)C3)c(Oc3ccc(F)cc3)nc12 (centres undefined) | -25.4 | ? | ? | ? | 20.6µM* | -8.6%
CCOc1cc(/C=N/NC(=O)C(=O)N/N=C/c2ccc(O)c(OCC)c2)ccc1O | 9.8 | -0.2% | 11.1% | 12.1% | -0.7% | -3.2%
CC(C)NC(=O)C1(C)CCCN1C/C=C/c1ccccc1 (centres undefined) | 36.6 | 20.6µM* | 17.5% | -3.4% | 23.1µM* | /
